Test results reported in PubChem BioAssay AID624288 (National Center for Advancing Translational Sciences (NCATS), 2012).
The campaign covered roughly 340,000 compounds. About 1,400 (0.41%) were called active. Not shown: some 4% with an inconclusive outcome. Calls come from the whole dose curve; cell line not stated here. For the sample, actives were picked, then their nearest neighbours and some compounds at random.

experiment: qHTS for Antagonists of gsp, the Etiologic Mutation Responsible for Fibrous Dysplasia/McCune-Albright Syndrome: qHTS; settings: gsp-mutant cells, cAMP HTRF, 30 min; series mostly up to 76.9 µM; note: nearly all actives have a fitted effect of over 65% in size
Method in brief: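 HTRF cAMP measurement after 30 min RT detection following 30 min, 37C compound treatment alongside […] (added as 300 uM solution) in G418-selected cells seeded at 2000/well and grown 16–24 h.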
Potency is the fitted concentration of half-maximal effect.

Potency, active:
O=C1CC(c2ccccc2)=NN1c1ccc([N+](=O)[O-])cc1 35.5 µM
O=C(CSc1nnc(C2CC2)n1Cc1ccccc1)Nc1cccnc1Cl 7.94 µM
Cc1nn2cc(-c3ccc(Cl)cc3)cnc2c1Br 8.91 µM
CCSc1nsc(NC(=O)Nc2cccc(C(C)=O)c2)n1 25.1 µM
O=[N+]([O-])c1cc(Cl)cc(/C=N/NC(=S)Nc2cc(S(=O)(=O)N3CCOCC3)ccc2Cl)c1O 50.1 µM
CSc1ncccc1C(=O)Nc1nc2ccc(F)cc2s1 39.8 µM
O=C(CCN1C(=O)/C(=C/c2cccs2)SC1=S)NNC(=O)c1cccc(O)c1 31.6 µM
CS(=O)(=O)c1ccc2nc(NC(=O)c3ccc(Cl)nc3)sc2c1 31.6 µM
C=CCSc1nsc(NC(=O)Nc2cccc(C(C)=O)c2)n1 28.2 µM
Cc1ccc(C)c(N2CCN(C(=O)CCCCCn3c(=S)[nH]c4ccc(N5CCOCC5)cc4c3=O)CC2)c1 28.2 µM
CSc1nnc(NC(=O)c2nc(S(=O)(=O)Cc3ccc(C)cc3)ncc2Cl)s1 15.8 µM
O=C(c1cccc(F)c1)N1CCN(c2ccc([N+](=O)[O-])c3cccnc23)CC1 39.8 µM
COc1ccc(Cn2c(=O)sc3ccccc32)cc1OC 11.2 µM
O=[N+]([O-])c1cc([N+](=O)[O-])c(Oc2cc(F)cc(F)c2F)cc1NN1CCCCC1 11.2 µM
O=C(Nc1nnc(S(=O)(=O)N2CCCCCC2)s1)c1cccc(Br)c1 28.2 µM
O=C1C(Cl)=C(Oc2ccccc2)C(=O)c2ccccc21 39.8 µM
CCN(C(=O)C1CCCN(c2nc(-c3ccc(OC)cc3)no2)C1)c1ccc(OC)cc1 (centres undefined) 35.5 µM
COc1ccc(NC(=O)C2=CC(c3ccc(OC)c(OC)c3)=NS(=O)(=O)N2C)cc1 39.8 µM
O=c1c(-c2ccc3c(c2)OCCO3)c(C(F)(F)F)oc2cc(O)cc(O)c12 39.8 µM
COc1ccc(/C=N/Nc2cc(N3CCOCC3)nc(C)n2)c(OC)c1 35.5 µM

Potency, inactive:
Cc1ccc2oc(=O)ccc2c1
COc1ccc(C(CNC(=O)c2cc(S(=O)(=O)Nc3cccc(C)c3)ccc2C)N2CCCC2)cc1 (centres undefined)
COc1cccc(CNS(=O)(=O)c2ccc3c(c2)CC(C)N3C(C)=O)c1 (centres undefined)
CCOC(=O)C1CCCN(C(=O)CN(c2ccc(OC)cc2)S(=O)(=O)c2c(C)noc2C)C1 (centres undefined)
CCCCNC1(C#N)CCN(Cc2ccccc2)CC1
CCOC(=O)c1ccccc1NC(=O)CSc1nc2c(sc(=S)n2CC)c(=O)[nH]1
CC1CCCCC1NCC(=O)Nc1ccccc1C(=O)Nc1ccccc1 (centres undefined)
COc1ccc(OC)c2sc(NC(=O)C3COc4ccccc4O3)nc12 (centres undefined)
O=C(CCNC(=O)c1ccccc1)Nc1nc2ccccc2s1
c1ccc(CNc2ncnc3[nH]ncc23)cc1
COc1ccc2sc(-c3ccc(N(C)C)cc3)c(C#CCO)c2c1
O=C(CCCCCn1c(=S)[nH]c2cc3c(cc2c1=O)OCO3)N1CCN(c2ccc(F)cc2)CC1
Cc1cccc(NC(=O)CSc2nnc(-c3ccco3)o2)c1
COc1ccc(/C=C/C(=O)OCC(=O)N2CCN(S(=O)(=O)c3ccc(C)cc3C)CC2)cc1OC
O=C1NC(=O)C(CCc2ccccc2)(c2ccccc2)N1 (centres undefined)
Cc1ccc(CSc2nc(-c3ccccc3)c(C#N)c(=O)[nH]2)cc1
O=C(OCCOc1ccccc1F)c1cc(S(=O)(=O)N2CCOCC2)ccc1F
CCCNC(=O)CCn1nc(-c2ccccc2)c2ccccc2c1=O
Cc1cccc(CSc2nnc(Cn3c(=O)sc4ccccc43)n2C)c1
Cc1ccccc1OCC(=O)Nc1ccc2c(c1)ncn2C
O=C(O)c1ccccc1/C=N/Nc1ccc(S(=O)(=O)Nc2ccc(Cl)cc2)cc1[N+](=O)[O-]
CC/C(=C\c1ccc(Cl)cc1)c1ccncc1
CC(=O)N1CCc2ccc(N)cc21
O=C(O)C(=Cc1ccccc1[N+](=O)[O-])c1ccccc1
COc1cc2c(cc1OC)C(Cc1cc(OC)c(OC)cc1[N+](=O)[O-])=NCC2
Cn1c(=O)[nH]c2c(c(C(=O)O)nn2C)c1=O
O=C1/C(=C\c2ccc(O)cc2)CCC1CNc1ccc(Cl)cc1 (centres undefined)
CCCCCCCCNS(=O)(=O)CCNC1CCCCC1
O=C(Nc1ccc(Cl)cc1)c1cccc(OC(=S)N2CCOCC2)c1
O=C(NNC1CC(=O)N(c2cccc(Cl)c2)C1=O)c1cccnc1 (centres undefined)
Cc1ccc(C)c(S(=O)(=O)N2CCN(CC(=O)Nc3ccc([N+](=O)[O-])cc3)CC2)c1
O=C(O)c1ccccc1NC(=O)c1ccccc1-c1ccccc1C(=O)O
N=C1C(c2nc3ccccc3s2)=C(O)CN1NC(=O)c1ccc([N+](=O)[O-])cc1
O=C(COc1ccc(Cl)cc1[N+](=O)[O-])N1CCCCC1
COc1ccc(/C=N/NC(=O)Nc2ccc3nsnc3c2)c(OC)c1
O=C(Cc1ccc([N+](=O)[O-])cc1)NCCc1ccc2c(c1)OCO2
CC(=NNC(=S)N1CCCCCC1)c1ccccn1
O=C(Nc1cccc(Br)c1)C1CC(=O)N(C2CCCC2)C1 (centres undefined)
CCOC(=O)N1CCN(C(=O)CN(c2ccc(C)c(C)c2)S(=O)(=O)c2ccccc2)CC1
O=c1[nH]n(-c2ccc([N+](=O)[O-])cc2)c(=O)c2ccccc12
Cc1ccnc(NS(=O)(=O)c2ccc(NC(=O)c3oc4ccccc4c3C)cc2)n1
O=S(=O)(c1ccc(NC(=S)NN=C(C2CC2)C2CC2)cc1)N1CCOCC1
CN(O)C(=S)c1ccccc1
Cc1cc(NC(=O)COn2nnc3ccccc32)no1
CCN1CCN(C(=O)c2ccc(CN(c3ccc(C)c(C)c3)S(C)(=O)=O)cc2)CC1
Cc1ccc(C)c(N2CCN(C(=O)CCc3nc4ccccc4[nH]3)CC2)c1
COc1cc(/C=N/NC(=O)c2ccc(N3CCCC3=O)cc2)ccc1O
Cc1ccc2c(O)c(Cc3ccccc3)c(=O)[nH]c2n1
CNc1nc(=O)n(C2CCCO2)cc1C (centres undefined)
NC(=O)c1ccc(N2CCCC2)nc1
O=C(Nc1nncs1)c1cccc(S(=O)(=O)N2CCCCC2)c1
Oc1cccc(C2c3[nH]c4ccccc4c3CCN2Cc2cnn(-c3ccccc3)c2)c1 (centres undefined)
CC(=O)c1cccc(NC(=S)N2CCCC2)c1
CS(=O)(=O)N(CC(=O)Nc1ccc(Cl)c(Cl)c1)C1CCCCC1
COC(=O)CC(CC(=O)OC)n1cccc1
O=C(Nc1c[nH]c(=O)[nH]c1=O)OCc1ccccc1
O=C(NCC1(N2CCCCC2)CCCCC1)c1cccc(S(=O)(=O)Nc2ccccc2Cl)c1
COC(=O)Cc1c(-c2[nH]c3ccccc3c2CC(=O)OC)[nH]c2ccccc12
S=C(Nc1ccccc1)Nc1ccc2ccccc2c1
CC(=O)Oc1ccc(OC(C)=O)c2c1C1C=CC2CC1
Cc1nnc(SCC(=O)Nc2cccc(N)c2)n1-c1ccccc1
COc1cccc(CNS(=O)(=O)c2ccc3c(c2)CC(C)N3C(=O)C2CCC2)c1 (centres undefined)
COC(C[C@@H](O)C[C@@H](O)[C@H](C)OCc1ccccc1)OC
COC(=O)C1CC2=C(CC(C)(C)CC2=O)N(c2ccccc2)C1=O (centres undefined)
Cc1cc(C(=O)Nc2c(C)nn(Cc3ccccc3)c2C)on1
COc1ccc(-c2onc(C)c2-c2ccc3c(c2)OCCO3)c(O)c1
Cc1ccc(NC(=O)Nc2cccnc2)cc1
CC(=O)OC1CCC2(C)C(=CCC3C4CC(=O)N(O)C(=O)C4(C)CCC32)C1 (centres undefined)
Cc1ccc(C)c(OCCC(=O)Nc2cccc(S(=O)(=O)N3CCCC3)c2)c1
Cc1cc(N2C(=O)C(=O)/C(=C(/O)c3ccccc3)C2c2cccc(Br)c2)no1 (centres undefined)
COc1ccc(NC(=O)N2CCCC(c3nc(-c4ccc(F)cc4)no3)C2)cc1 (centres undefined)
Cc1cc(NC(=O)COc2ccc([N+](=O)[O-])cc2)no1
CC(C)[C@@H](C(=O)OCC(=O)c1ccc2c(c1)NC(=O)CO2)N1C(=O)c2ccccc2C1=O
O=C1Nc2ccc(Br)cc2/C1=N/N=C/C1=C(N2CCOCC2)C(=C\c2ccccc2)/CC1
O=C(COC(=O)c1ccccc1)Nc1cccc(S(=O)(=O)N2CCOCC2)c1
COCCSc1nnc(NC(=O)CCS(=O)(=O)Cc2ccccc2)s1
COc1ccc(/C=C/C(=O)N2CCCC2)cc1OC
COc1cc(/C=C/c2ccc(/C=C/c3cc(OC)c(OC)c(OC)c3)cc2)cc(OC)c1OC
Cc1ccc(S(=O)(=O)CCC(=O)OCC(=O)N(C)Cc2ccccc2)cc1
